Laboratory results reported in the supplement of paper PMC6555819.

The sequences below were run on RARg homodimer (NR concentration 270 nM) (assay: PBM binding z-score (relative to random genomic background probes); higher = stronger binding; sequences stand for … in GC…GCGATTGACAGCGTAGAATGAAGG).
In short: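 Probes were double-stranded and carried 34-nt variable regions with direct-repeat seeds, single-nucleotide variants, half-site ablations and random human genomic background sequences, printed on custom Agilent 4×180K protein-binding microarrays. Arrays were incubated 1 h with ligand-free nuclear receptor dimers in PBS pH 7.4, 2% milk, 0.02% Triton X-100, 1 mM DTT, 0.2 mg/mL BSA and 0.4 mg/ml salmon testes DNA. Antibodies against each partner (one per run) detected binding, and scanned fluorescence was regression-normalized. Binding z-scores use the random background probes as reference.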

Sequence	PBM binding z-score
GCAGACACGTGAAACGCAGGTAACTCAGGGTGGC	-0.333
TCATATAGGTAAATGCTAGGTGATAGTCCGATCT	0.457
AGAACAAGGGCACGCTGAGTTGATAGCAGAGTAG	1.99
CCTTACGGGTCACTTCAGGTTATAGCATCGGAGT	4.1
ATCGAAAGGTCGAAGGTGAATATACCCACCCGAA	3.68
CCTATTAGTTGACCATAAGGGCAGCCGAAGCTCG	0.64
GCTAGCAGGCCTTTTGGGTCACTCAATGACGGGC	0.516
CATAGCAGGCCAATCTGGGTCACTCAAGGCTTGA	1.57
CCAGACAGGTGAAAGGTGACTCAGTCTGGTACGC	1.15
TATCGGAGGACACGAAGGTCAGAGCTTTCCAGAG	3.73
AGAATGAGGTTATTAAGATCAGTGAATTGCGGTC	0.905
TCTCGGAGGACACGAGAGGTCAGAGCTCGACATC	4.28
ATTCAAAGTTCAGGACGAGGTAACGTAAAGCACG	4.73
CCAGACAGGTGAGAGGGTAACTCAGCCTCGATTA	0.626
TCGAGTAGGTTAGTCGGCGCATTCAGCCAACATA	-0.662
CAAATTAGGTCAAGAGGTCAAAGTCCGCTTCCCG	7.88
GCTAGCAGGCCATATGGGTCACTCAATGACGGGC	1.39
TCCTGTAGATCAGCAGGTTAAGAAAGCTGGCCAA	-0.286
ATCGAAAGGTCGAGGTGAATATAGAGAAAGGGAA	4.51
ACAGACAGGTGATTAAGGTAACTCAGGCTATCAT	0.554

Sequence	PBM binding z-score
AGTCGAAGTTCACTAGGTAACGTAAGATTCAGCT	2.93
CGAACTAGGTCAAGGACAGTCAATCTCCGCACGC	4.63
TCGAGGAGGTTACCAATGGGGCATTCAGCTTTCT	1.13
TCATATAGGTAAATGCTATGTGAAAGTCCGATCT	0.452
ACTAGCAGGCCAAGGTTGGGTCACTCAAACAAAG	1.36
GCTGCTAGGTCAGGTAGGTCAGCTAACGGGTACG	4.85
TCTTGTAGATCACGCAGGTTAAGAAAGCCTGAGT	0.0532
CCGACTGGGGCAAGGTTAGCATAACGCACAGCCA	0.814
TAGCCTAGGTCATTGGTCCAGTATAGTACGCATC	3.82
CAAACTAGGTCAAAGGTCAAAGTGGAGCCAACCA	7.43
CGAACCAGGGCATGAGTTGATAGCAAATGCCGAT	0.753
CGAACTAGGTCATTGTCAGGACAGTGAATAGTAA	4.35
ATACCAAGGTGATCGTGACGTCGTTGATACTAAC	0.417
TCTTGTAGATCAAGCAGGTTAACAAAGCCTGAGT	0.0907
CCTACTGGGCCACGAAAGGTCAATGATTCAGTGA	4.64
ATCTCTAGGTAAAGATAGTTCGGTGAATGCAAAT	0.491
TCTATTAGTTGAAGGACAACCGACGAGTCCGTTT	0.728
TCTAGTAGATCAAGCAGGTTAAGAAAGCCTGAGT	-0.373
ATACCATGGTGATCGTGAGGTCGTTGATACTAAC	0.264
CCTACTGGGCGATCAGGTCATTGATATCAACGTT	1.37
